According to PubChem BioAssay AID504467 (National Center for Advancing Translational Sciences (NCATS), 2011):
The whole screen tested about 330,000 compounds, of which about 7,700 (2.3%) were called active. Where a call stands in place of a potency, no number is given. About 26% were inconclusive and are not listed. Calls follow the shape of the dose curve; as a rule, active = well fitted inhibition curve with a large enough effect; inconclusive = small, poorly fitted or top-dose-only effect, or effect the other way; inactive = flat fitted curve, though single readings scatter. Only a selection was taken, and actives are over-represented in it overall.

assay: qHTS screen for small molecules that inhibit ELG1-dependent DNA repair in human embryonic kidney (HEK293T) cells expressing luciferase-tagged ELG1; conditions: HEK293T ELG1-luciferase reporter, luminescence, 16 h, DNA damage induced by 5-fluorouridine; series mostly up to 46.1 µM; also: nearly all actives have a fitted effect of over 55% in size
Excerpt: NIH Molecular Libraries Probe Production Network [MLPCN] NIH Chemical Genomics Center [NCGC] MLPCN Grant: 1 R03 MH092164-01 Assay Provider: Kyungjae Myung, NHGRI, NIH Keywords: MLPCN, qHTS, NCGC, genotoxicity, cancer Assay Overview: Cancer cells divide rapidly compared to normal cells in the body. During cell division, cancer cells need to duplicate their genome by DNA replication. The failure of genome duplication leads to cancer cells' death. Therefore, inhibitors of DNA replication could specifically kill cancer cells. Based on this concept, many chemotherapeutic agents were developed and have been used to treat cancer patients. However, there are a limited number of agents available in the clinical setting, and some of those that do exist have low efficacy and severe side effects. Therefore, if we can find the compounds that effectively block DNA replication either by directly damaging DNA or by inhibiting other cellular mechanisms, the options for cancer treatment will be broadened. With this in mind, we developed a quantitative high-throughput ELG1-luciferase reporter gene assay. Small molecules that specifically block ELG1 function in response to DNA damage can be identified by monitoring the suppression of luciferase activity. Since ELG1 defines a pathway for repairing DNA damage, agents blocking ELG1 function can be used to sensitize cancer cells to chemotherapeutic agents whose mechanism of action involves the induction of DNA damage.
Assay Protocol Summary: For genotoxicity screening, 2,000 cells in 4 uL/well were dispensed into white, solid-bottom 1536-well plates using a solenoid-based dispenser. Following transfer of 1 uL 5-Fluorouridine and 23 nL compound or DMSO vehicle by a pin tool, the plates were incubated 16 hr at 37 °C and 5% CO2. 5 ul ONE-Glo (Promega) was then added to each plate and following a 30 min incubation at room temperature, luciferase activity was quantified on a ViewLux CCD-based plate reader.
Potency is read from the fitted curve at half-maximal effect.

Structure (SMILES) | Potency
CCCCNC(=O)N(O)C1N(/N=C/c2ccccc2O)C(=S)SC1(C)C (stereo unspecified) | inactive
CCC(C(=O)NC1CCCC1)N(C(=O)Cn1nnc(-c2ccc(C)o2)n1)c1ccc(OC)c(OC)c1 (stereo unspecified) | inactive
Cc1nn(-c2ccccc2)c(C)c1NC(=O)COC(=O)c1cc(Cl)ccc1O | inactive
CN(CC(=O)Nc1c(Cl)cccc1Cl)C(=O)CC1OC(=O)c2ccccc21 (stereo unspecified) | inactive
CCOC(=O)c1cccc(NC(=O)C2CCCN(S(=O)(=O)c3cnc[nH]3)C2)c1 (stereo unspecified) | inactive
O=C(CN1CCN(c2ccccc2O)CC1)NC(=O)NCc1ccccc1 | inactive
Cc1noc(C)c1S(=O)(=O)N(C)C[C@H]1Oc2ccc(NC(=O)C3CC3)cc2C(=O)N([C@H](C)CO)C[C@@H]1C | inactive
COCCOC(=O)c1[nH]c2c(c1C)C(=O)CC(c1ccc(OC)cc1)C2 (stereo unspecified) | inactive
O=C(Nc1ccc(N2CCN(C(=O)C3CC3)CC2)cc1)c1cccs1 | inactive
CC(=O)NCCn1c(SCC(=O)Nc2ccc(C)cc2)nc2ccccc2c1=O | inactive
CCn1c(/C=C/c2ccc([N+](=O)[O-])o2)nc2ccccc2c1=O | 16.4 µM (active)
CCOc1ccc(S(=O)(=O)Nc2cccc(C(=O)NCC3(N4CCCCC4)CCCCC3)c2)cc1 | inactive
CCC(=O)Nc1ccc2c(c1)nc(CCN1CCN(c3ccccn3)CC1)n2C | inactive
C[C@H](NS(=O)(=O)c1ccc(Cl)cc1)C(=O)OCC(=O)N1CCOCC1 | inactive
O=C(Nc1ccc(N2CCN(C(=O)c3cccs3)CC2)cc1)c1cccnc1Cl | inactive
Cc1ccc2nc(SCC(=O)N3CC(C)OC(C)C3)nc(=O)n2c1 (stereo unspecified) | inactive
Cc1ccc(/C=N/NC(=O)c2cc3ccccc3cc2O)o1 | inactive
CCN(CC)S(=O)(=O)c1ccc(N2CCOCC2)c(NC(=O)c2ccc(=O)n(C)n2)c1 | inactive
COC(=O)c1c(NC(=O)CCCC(=O)O)sc2c1CCCCC2 | inactive
CC1=Nn2c(nnc2-c2ccccc2)SC1 | inactive
O=C(c1ccc(Cl)c(Cl)c1)N1CCCC1 | inactive
CN(C(=O)Cn1nnc(-c2ccc(F)cc2)n1)C1CCS(=O)(=O)C1 (stereo unspecified) | inactive
COc1ccc(-c2oc(/N=C/N3CCCC3)c(C#N)c2-c2ccc(OC)cc2)cc1 | inactive
COc1ccc(C)cc1N(C(=O)Cn1nnc(-c2ccc(C)o2)n1)C(C(=O)NC1CCCC1)c1ccncc1 (stereo unspecified) | inactive

Structure (SMILES) | Potency
COc1cc2ccccc2cc1C(=O)Nc1ccc(N2CCOCC2)cc1 | inactive
O=C(O)c1ccc(NC(=O)c2cn(-c3ccccc3)nc2-c2ccc(Cl)cc2)cc1 | inactive
O=C1c2cccnc2C(Nc2ccc(S(=O)(=O)N3CCCCCC3)cc2)N1Cc1ccccc1 (stereo unspecified) | 8.2 µM (active)
CCc1ccccc1OCC(=O)Nc1ccc(C)c(S(=O)(=O)N2CCCCCC2)c1 | 20.6 µM (active)
COc1ccc2oc(C)c(NC(C)=O)c2c1 | inactive
Cc1ccccc1CNC(=O)CCC(=O)N1Cc2ccccc2Oc2ncccc21 | inactive
CC(C)(C)c1ccc(SCCc2ccncc2)cc1 | inactive
CN(C)C(=O)CCc1ccc2c3c([nH]c2c1)[C@]1(CCC2CCCC2)[C@@H](C(=O)N2CCOCC2)C[C@H](CC(=O)NCc2ccco2)C(=O)N1CC3 | inactive
O=C(Nc1cc(C(F)(F)F)ccc1Cl)c1cc(C2CC2)on1 | inactive
O=C(Nc1nnc(COc2ccccc2)s1)Nc1ccccc1F | inactive
Cc1nc(-c2ccc(F)cc2)c(CC(=O)Nc2cccc(S(=O)(=O)N3CCOCC3)c2)s1 | inactive
Cc1cc(C)c2cc(CN(Cc3nnnn3Cc3ccc(F)cc3)C3CCCC3)c(=O)[nH]c2c1 | inactive
CN(CC(=O)Nc1ccc(OC(F)F)cc1)S(=O)(=O)/C=C/c1ccccc1 | inactive
CCOC(=O)[C@H]1[C@H]2COc3ccc(Cl)cc3[C@@H]2N2C(=O)c3cc(C)ccc3NC(=O)[C@@]12C | inactive
NS(=O)(=O)c1ccc(NC(=O)COC(=O)c2ccc(Cl)nc2)cc1 | inactive
C=CCN1CN(S(=O)(=O)c2ccc(OC)cc2)c2nc3ccccc3nc21 | inactive
COCCOC(=O)C1=C(C)N=c2s/c(=C\c3cccs3)c(=O)n2C1c1cccs1 (stereo unspecified) | 14.6 µM (active)
CCn1ccnc1CN1CCCC(C(=O)c2ccc3c4c(cccc24)CC3)C1 (stereo unspecified) | inactive
Cc1ccc(NC(=O)COc2coc(CN3CCc4ccccc4C3)cc2=O)cc1Cl | inactive
COC(=O)c1cc2nc(-c3ccccc3)cc(C(F)(F)F)n2n1 | inactive
COc1ccc(NC(=O)NCCN2CCN(c3ccc(C)cc3)CC2)c(Cl)c1 | inactive
CC1CC(=NNC(=O)C2COc3ccccc3O2)CC(C)(C)C1 (stereo unspecified) | inactive
CCOc1ccc(C(=O)Nc2ccc(S(=O)(=O)NCC3CCCO3)cc2)cc1OCC (stereo unspecified) | inactive
CC(C)(C)OC(=O)C[C@H]1C/C=C\C[C@@H](CC(=O)N[C@H](CO)Cc2ccccc2)C(=O)NC[C@@H](c2ccccc2)OC1=O | inactive

Structure (SMILES) | Potency
COc1cc(C(=S)NCc2ccccc2)cc(Br)c1O | inactive
COc1ccc(-c2nn(-c3ccccc3)cc2C(=O)Nc2nc(CC(C)=O)ns2)cc1 | inactive
COCCNc1nc(N)c([N+](=O)[O-])c(N2CCCCCC2)n1 | inactive
NC(=O)c1nsc(C(=O)N(CCCN2CCOCC2)C(C(=O)NC2CCCCC2)c2ccc(Cl)cc2)c1N (stereo unspecified) | inactive
Cc1ccc(CNC(=O)c2cc(-c3ccccc3C)n(CC3CC(c4cccc([N+](=O)[O-])c4)=NO3)n2)cc1 (stereo unspecified) | inactive
Cc1cccc(/C=N/NC(=O)CNc2cccc3ccccc23)n1 | inactive
COc1ccc(C)cc1Nc1nc(C)nc2c1oc1ccccc12 | 5.17 µM (active)
Cc1ccc(C)c(S(=O)(=O)n2cnc3ccccc32)c1 | inactive
COc1cccc(CC(=O)Nc2ccc(-c3csc(C)n3)cc2)c1 | inactive
COc1ccc(-n2nc(C(=O)NCC(=O)Nc3cccc(C)n3)c3ccccc3c2=O)cc1 | 18.4 µM (active)
CCCOc1ccc(C2=CSC3=NCCN23)cc1Cl | inactive
O=C(NCCS(=O)(=O)N1CCN(c2ccccc2F)CC1)c1ccc(Br)o1 | inactive
C=CCn1c(SCc2nnc(-c3ccccc3)o2)nnc1C(O)c1ccccc1 (stereo unspecified) | inactive
CCC(C)(C)n1nnnc1C(c1cccs1)N1CCN(c2nc3ccccc3s2)CC1 (stereo unspecified) | 20.6 µM (active)
COC(=O)c1cc(-c2cccs2)nc2ccccc12 | inactive
Cc1ccc(C(=O)CN2C(=O)NC3(CCOc4ccccc43)C2=O)s1 (stereo unspecified) | inactive
O=C(Nc1ccc(Br)cn1)C1CCN(S(=O)(=O)c2cccs2)CC1 | 5.8 µM (active)
O=C(Cn1ncc2c3ccccc3n(Cc3ccccc3)c2c1=O)NCCCN1CCOCC1 | inactive
COc1cc(C(=O)OC(C)C(=O)NCC2CCCCC2)cc(NC(=O)c2ccco2)c1OC (stereo unspecified) | 11.6 µM (active)
CC1CCC(NS(=O)(=O)c2ccc3c(c2)CC(=O)N3)CC1 (stereo unspecified) | inactive
CCc1c(C)nc2c(-c3ccccc3)c(C)nn2c1Nc1ccc(NC(C)=O)cc1 | 16.4 µM (active)
COc1ccc(C)cc1NC(=O)CSc1nnc2ccc(-c3ccccn3)nn12 | inactive
COc1cc(CN2CCN(Cc3ccc(C)cc3)CC2)c([N+](=O)[O-])cc1OC | 20.6 µM (active)
CC(C)(C)CC(C)(C)NCC(O)COCCOc1ccc(Br)cc1 (stereo unspecified) | 23.1 µM (active)

Structure (SMILES) | Potency
Cc1cccc2cc(CN(Cc3nnnn3Cc3ccccc3)C3CCCC3)c(=O)[nH]c12 | 20.6 µM (active)
CCOc1ccc(N(C)Cc2cc(=O)oc3ccc(OC)cc23)cc1 | 16.4 µM (active)
COc1ccc(NC(=O)c2sc(N3CCOCC3)nc2-c2ccccc2)c(OC)c1 | 13 µM (active)
Cc1sc2ncnc(N3CCC(C(=O)Nc4ccc(F)cc4Cl)CC3)c2c1C | 20.6 µM (active)
OC(CNCCc1ccc(Cl)cc1Cl)COc1ccccc1 (stereo unspecified) | inactive
CCc1ccc(OCC2c3cc(OC)c(OC)cc3CCN2C(C)=O)cc1 (stereo unspecified) | 6.51 µM (active)
CCn1nc(C)c(NC(=O)/C=C/c2ccc(OC)c(COc3ccc(Br)cc3)c2)c1C | 6.51 µM (active)
O=C(N/N=C/c1cc(Cl)cc([N+](=O)[O-])c1O)C(O)(c1ccccc1)c1ccccc1 | 16.4 µM (active)
COC(=O)c1ccc2c(=O)n(CCN3CCOCC3)c(SCC(=O)Nc3cccc(OC)c3)nc2c1 | inactive
Oc1ccc2ccccc2c1C=Nc1ccccc1 | inactive
O=C(Nc1cc(Cl)ccc1N1CCOCC1)c1ccc(N2CCCC2=O)cc1 | inactive
CC(C)(C)OC(=O)N1CCC(C(=O)NNC(=O)c2ccc(Cl)cc2Cl)CC1 | inactive
O=C(O)C1CCCN(S(=O)(=O)c2cccc3cccnc23)C1 (stereo unspecified) | inactive
Cc1ccc(C(=O)COC(=O)CCN2C(=O)C3C4CCC(C4)C3C2=O)cc1C (stereo unspecified) | inactive
COc1ccc2nc(/N=C(\N)NC(=O)Nc3ccccc3)nc(C)c2c1 | inactive
CC(C)CCn1c(CN(C)Cc2ccccc2)nc2c1c(=O)n(C)c(=O)n2C | 20.6 µM (active)
COC(=O)CSC1=C(C#N)C(c2ccccc2OC)C(C(=O)OC)C(=O)N1 (stereo unspecified) | inactive
CC(=O)c1ccc(S(=O)(=O)N2CCC3(CC2)OCCO3)cc1 | inactive
CCN(CC(=O)Nc1cccc(S(=O)(=O)N2CCCCC2)c1)Cc1ccccc1 | inactive
CCOC(=O)c1sc(NC(=O)CSc2nc3c(c(=O)n2-c2ccccc2)SCC3)c(C(=O)OCC)c1C | inactive
CN1c2ccc(C=O)c3c(C=O)ccc(c23)N(C)C1(C)C | 6.51 µM (active)
Cc1cc2oc(=O)cc(CN(C)Cc3ccc(OC(F)F)cc3)c2cc1Cl | inactive
Cc1ccc(S(=O)(=O)N2CCCC(C(=O)N3CCN(C)CC3)C2)cc1 (stereo unspecified) | inactive
Cn1ccsc1=NC(=O)c1cc(S(=O)(=O)N2CCOCC2)ccc1Cl | inactive
